In PubChem BioAssay (NCI):
This is part of a sample that, as a whole, favours compounds with a hit. Of some 83,000 tested, about 20% had one in any assay.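 Treatment: one concentration, 48 hours, 96-well format. Scoring: percent growth, with anything below 10 considered active.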 The source made the active and inactive calls.

What was measured:
Assay in all cases: NCI-60 one-dose screen, 48 h (100 = growth as untreated, 0 = no growth, -100 = all killed)
Conditions in all cases: 10 µM unless noted
EKVX NSCLC = tested on: EKVX NSCLC
SN12C renal = tested on: SN12C renal
UO-31 renal = tested on: UO-31 renal
TK-10 renal = tested on: TK-10 renal
ACHN renal = tested on: ACHN renal
CAKI-1 renal = tested on: CAKI-1 renal
A498 renal = tested on: A498 renal
CCRF-CEM leukemia = tested on: CCRF-CEM leukemia
SR leukemia = tested on: SR leukemia
MOLT-4 leukemia = tested on: MOLT-4 leukemia

Measured: growth

CC(=O)NC1(C(=O)O)CCCC1
inactive: EKVX NSCLC 112% | SN12C renal 114% | UO-31 renal 99.9% | TK-10 renal 117% | ACHN renal 105% | CAKI-1 renal 111% | A498 renal 105% | CCRF-CEM leukemia 96.4% | SR leukemia 108%

O=C1Nc2ccccc2C12Nc1cc(Cl)ccc1S2 (configuration not stated)
inactive: EKVX NSCLC 74% | SN12C renal 94.7% | UO-31 renal 69.6% | TK-10 renal 141% | ACHN renal 99.6% | CAKI-1 renal 70.7% | A498 renal 107% | MOLT-4 leukemia 60.1%

CCOc1ccccc1C(=O)OCC(=O)Nc1cccc(S(=O)(=O)N(C)C)c1
inactive: EKVX NSCLC 104% | SN12C renal 103% | UO-31 renal 79% | TK-10 renal 169% | ACHN renal 121% | CAKI-1 renal 95.2% | A498 renal 118% | MOLT-4 leukemia 105% | SR leukemia 105%

CO[C@H]1/C=C/O[C@@]2(C)Oc3c(C)c(O)c4c(O)c(c(/C=N/N5C(C)CN(Cc6ccccc6)CC5C)c(O)c4c3C2=O)NC(=O)/C(C)=C\C=C\[C@H](C)[C@H](O)[C@@H](C)[C@@H](O)[C@@H](C)[C@H](OC(C)=O)[C@@H]1C (some centres not stated)
inactive: EKVX NSCLC 64.7% | SN12C renal 87% | UO-31 renal 34.1% | TK-10 renal 69.1% | ACHN renal 70.1% | CAKI-1 renal 117% | A498 renal 96.1% | CCRF-CEM leukemia 285% | SR leukemia 212%

O=C1OCC/C1=C\OCCCO/C=C1\CCOC1=O
inactive: EKVX NSCLC 101% | SN12C renal 99.3% | UO-31 renal 90.7% | TK-10 renal 110% | ACHN renal 103% | CAKI-1 renal 106% | A498 renal 119% | MOLT-4 leukemia 111%

O=C(/C=C/c1cc2ccccc2[nH]c1=O)c1ccc(Cl)cc1
inactive: EKVX NSCLC 63.7% | SN12C renal 47.4% | UO-31 renal 29.8% | TK-10 renal 48.5% | ACHN renal 51.6% | CAKI-1 renal 42.1% | A498 renal 13.7%
active: MOLT-4 leukemia 2.61%

O=Nc1ccc(O)c(=O)cc1
inactive: EKVX NSCLC 72.5% | SN12C renal 14.3% | TK-10 renal 14.6% | A498 renal 145% | MOLT-4 leukemia 14%
active: UO-31 renal -36% | ACHN renal 1.32% | CAKI-1 renal -7.71% | SR leukemia 2.22%

C/C(=N\N1CC(=O)NC1=O)c1ccc([N+](=O)[O-])o1
inactive: EKVX NSCLC 90.8% | SN12C renal 102% | UO-31 renal 85.1% | TK-10 renal 105% | ACHN renal 105% | CAKI-1 renal 109% | A498 renal 76.7% | MOLT-4 leukemia 99.5% | SR leukemia 95.9%

Cc1cc(NC(=O)Nc2cc(Cl)ccc2C)no1
inactive: EKVX NSCLC 87% | SN12C renal 109% | UO-31 renal 96.2% | TK-10 renal 231% | ACHN renal 103% | CAKI-1 renal 96.1% | A498 renal 133% | MOLT-4 leukemia 97.5% | SR leukemia 59.4%

O=C(NCCc1ccccc1)C1CCC(=O)N1Cc1ccc(Br)cc1 (configuration not stated)
inactive: EKVX NSCLC 103% | SN12C renal 104% | UO-31 renal 92.6% | TK-10 renal 99.7% | ACHN renal 107% | CAKI-1 renal 100% | A498 renal 88.3% | MOLT-4 leukemia 94% | SR leukemia 102%

O=C(/C=C/c1cc2ccccc2[nH]c1=O)c1ccc(O)cc1
inactive: EKVX NSCLC 87.5% | SN12C renal 47.5% | UO-31 renal 45.6% | TK-10 renal 50.1% | ACHN renal 66.2% | CAKI-1 renal 40.9% | A498 renal 56.2% | MOLT-4 leukemia 30.9%
active: SR leukemia -0.193%

Cc1c(C)c(N2C(=O)C=CC2=O)c(C)c(C)c1N1C(=O)C=CC1=O
inactive: EKVX NSCLC 101% | SN12C renal 104% | UO-31 renal 53.7% | TK-10 renal 119% | ACHN renal 108% | CAKI-1 renal 101% | A498 renal 78.2% | MOLT-4 leukemia 72.4%

c1cnc2ccc3ncccc3c2c1
inactive: EKVX NSCLC 101% | SN12C renal 101% | UO-31 renal 76.8% | TK-10 renal 127% | ACHN renal 82.1% | CAKI-1 renal 90.3% | A498 renal 96.5% | MOLT-4 leukemia 106% | SR leukemia 82%

COc1cc2c(cc1OCCCCCn1c(-c3ccc(OCc4ccccc4)cc3)nc3cc(N4CCOCC4)ccc31)N=C[C@@H]1CCCN1C2=O
active: UO-31 renal 0.0572% | TK-10 renal -13.3% | ACHN renal -54.5% | A498 renal -74.7%
inactive: EKVX NSCLC 52.5% | SN12C renal 23.2% | CAKI-1 renal 18.5% | MOLT-4 leukemia 23.7% | SR leukemia 137%

Nc1c2ccccc2nc2ccccc12 (tested in a mixture with another compound)
inactive: EKVX NSCLC 22.6% | SN12C renal 20.1% | UO-31 renal 14.9% | TK-10 renal 15.5% | CAKI-1 renal 20.2% | MOLT-4 leukemia 15.4%
active: ACHN renal 8.26% | A498 renal 0.179%

Cc1ccc([N+](=O)[O-])cc1NC(=O)Nc1cccc(F)c1
inactive: EKVX NSCLC 48.6% | SN12C renal 88.9% | UO-31 renal 67.7% | TK-10 renal 69.1% | ACHN renal 67.7% | CAKI-1 renal 53.4% | A498 renal 78.3% | MOLT-4 leukemia 62% | SR leukemia 62.6%

COc1cc(/C=C/c2nnc(-c3cc(-c4ccccc4)n[nH]3)o2)cc(OC)c1OC
inactive: EKVX NSCLC 102% | SN12C renal 99.5% | UO-31 renal 80% | TK-10 renal 123% | ACHN renal 91.3% | CAKI-1 renal 89.4% | A498 renal 105% | MOLT-4 leukemia 69% | SR leukemia 86.4%

CN(C)CCCN1c2nc3ccccc3cc2Sc2cc3ccccc3nc21
active: EKVX NSCLC -50.9% | SN12C renal -22.4% | UO-31 renal -22.7% | TK-10 renal -78.2% | ACHN renal -100% | CAKI-1 renal -17.2% | A498 renal -5.96% | MOLT-4 leukemia -57.9% | SR leukemia -38.2%

COc1cccc2c1C(=O)c1c(O)c3c(c(O)c1C2=O)C[C@@](O)(/C(C)=N/NC(=O)c1cccc([N+](=O)[O-])c1)C[C@@H]3OC1CC(N)C(O)C(C)O1 (some centres not stated)
active: EKVX NSCLC -6.35% | SN12C renal -9.27% | UO-31 renal -17% | TK-10 renal -33.8% | ACHN renal -62.6% | CAKI-1 renal -47.4% | A498 renal -58.6% | MOLT-4 leukemia -39%

COc1ccc(C(=O)COc2cccc(/C=C3\Oc4ccc5ccccc5c4C3=O)c2)cc1
active: UO-31 renal -54.4%
inactive: EKVX NSCLC 89.6% | SN12C renal 75% | TK-10 renal 90.1% | ACHN renal 97.5% | CAKI-1 renal 27.6% | A498 renal 139% | MOLT-4 leukemia 18.9% | SR leukemia 15.9%

CC1=C(C(=O)Nc2ccccc2)C(c2ccc3c(c2)OCCO3)NC(=O)N1 (configuration not stated)
inactive: EKVX NSCLC 112% | SN12C renal 100% | UO-31 renal 87% | TK-10 renal 133% | ACHN renal 104% | CAKI-1 renal 95.6% | A498 renal 101% | MOLT-4 leukemia 101% | SR leukemia 92.9%

COc1ccc(-c2cn(-c3ccccc3)c(-c3ccccc3)n2)cc1OC
inactive: EKVX NSCLC 84.9% | SN12C renal 71.9% | UO-31 renal 52.1% | TK-10 renal 99.4% | ACHN renal 64.4% | CAKI-1 renal 79.3% | A498 renal 104% | SR leukemia 11.3%
active: CCRF-CEM leukemia -66.6%

N=c1ccn2c(n1)O[C@@H]1[C@@H](O)[C@H](CO)O[C@@H]12
inactive: EKVX NSCLC 98.8% | SN12C renal 54.3% | UO-31 renal 15.5% | TK-10 renal 67.2% | ACHN renal 11.8% | CAKI-1 renal 55.3% | A498 renal 99.3% | MOLT-4 leukemia 28.2%

Cc1nc2c(O)cccc2cc1CO
inactive: EKVX NSCLC 107% | SN12C renal 105% | UO-31 renal 103% | TK-10 renal 168% | ACHN renal 110% | CAKI-1 renal 104% | A498 renal 131% | MOLT-4 leukemia 105% | SR leukemia 67.7%

CCOC(=O)C1=C(COCCN)NC(C)=C(C(=O)OC)C1c1ccccc1Cl (configuration not stated)
inactive: EKVX NSCLC 83.9% | SN12C renal 75.9% | UO-31 renal 45.4% | TK-10 renal 67.8% | ACHN renal 43.8% | CAKI-1 renal 64.5% | A498 renal 62.4% | MOLT-4 leukemia 67%

CC(=O)c1cc(C(=O)c2ccc3c(c2)Sc2ccccc2N3)c2c(C)cc(C)cn12
inactive: EKVX NSCLC 34.3% | SN12C renal 20.7% | UO-31 renal 22.5% | TK-10 renal 34.6% | ACHN renal 12.2% | MOLT-4 leukemia 19.2%
active: CAKI-1 renal 9.64% | A498 renal -27.3% | SR leukemia 5.45%

CC(NC(=O)C(C)Oc1ccc(Cl)cc1Cl)C(=O)O (configuration not stated)
inactive: EKVX NSCLC 95.8% | SN12C renal 73.3% | UO-31 renal 78.1% | TK-10 renal 125% | ACHN renal 109% | CAKI-1 renal 101% | A498 renal 113% | MOLT-4 leukemia 139% | SR leukemia 137%

Cc1ccccc1NC(=O)c1cc2ccccc2cc1O
active: UO-31 renal -8.7%
inactive: EKVX NSCLC 43.8% | SN12C renal 30.2% | TK-10 renal 60.1% | ACHN renal 34% | CAKI-1 renal 41.4% | A498 renal 43% | MOLT-4 leukemia 14.2%

CC(=O)n1c2ccccc2c2ccccc21
inactive: EKVX NSCLC 103% | SN12C renal 107% | UO-31 renal 83.6% | TK-10 renal 115% | ACHN renal 117% | CAKI-1 renal 97.5% | A498 renal 95.1% | MOLT-4 leukemia 104%

NC(=Nc1ccccc1)SCCCCSC(N)=Nc1ccccc1
inactive: EKVX NSCLC 80.4% | SN12C renal 87% | UO-31 renal 31% | TK-10 renal 97.3% | ACHN renal 75.4% | CAKI-1 renal 74.2% | A498 renal 82.3% | MOLT-4 leukemia 70.3%

CC[C@H](C)C(=O)O[C@H]1C[C@@H](C)C=C2C=C[C@H](C)[C@H](CC[C@@H]3C[C@@H](O)CC(=O)O3)[C@H]21
active: A498 renal -27.9%
inactive: EKVX NSCLC 62.4% | SN12C renal 42.5% | UO-31 renal 74.7% | TK-10 renal 104% | ACHN renal 32.9% | CAKI-1 renal 20.7% | MOLT-4 leukemia 90.8%
